# Assays:
# [1] = biological target: Tumor necrosis factor receptor superfamily member 10B (Homo sapiens) (UniProt O14763); assay: caspase-8 TRAIL sensitization, hit retest, confirmation, cell-based, NB7+caspase-8, with/without TRAIL, luminescence panel (AID 651596); details: NB7 neuroblastoma + caspase-8, TRAIL sensitization, luminescence viability, with TRAIL, mean of runs, at 10 µM, stronger effect = higher value
# [2] = as above; details: NB7 neuroblastoma + caspase-8, without TRAIL, luminescence viability, without TRAIL, mean of runs, at 10 µM
# Chain of Tumor necrosis factor receptor superfamily member 10B (Homo sapiens) (O14763 whole entry, looked up): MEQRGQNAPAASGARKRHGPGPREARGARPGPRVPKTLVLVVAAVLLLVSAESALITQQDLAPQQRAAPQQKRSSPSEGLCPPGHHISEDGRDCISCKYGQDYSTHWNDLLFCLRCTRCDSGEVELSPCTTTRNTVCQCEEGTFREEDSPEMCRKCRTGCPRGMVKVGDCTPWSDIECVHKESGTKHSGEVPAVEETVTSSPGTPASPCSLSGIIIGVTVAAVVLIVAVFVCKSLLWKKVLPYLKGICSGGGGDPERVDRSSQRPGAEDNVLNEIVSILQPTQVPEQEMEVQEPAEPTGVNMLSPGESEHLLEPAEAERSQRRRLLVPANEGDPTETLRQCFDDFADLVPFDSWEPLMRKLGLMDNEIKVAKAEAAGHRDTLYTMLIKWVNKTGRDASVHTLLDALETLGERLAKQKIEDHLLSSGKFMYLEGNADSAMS
Structure (SMILES),activity [1] [%],activity [2] [%]
COc1cccc(N2C(N)=NC(N)=NC2(C)C)c1,79.7,85
Cc1nnc(SCC(=O)Nc2ccc(-c3nc4ccccc4s3)cc2)s1,51.9,33.7
CC1C(=O)NN=C1C(=O)N/N=C\C(Br)=C\c1ccccc1 (stereo unspecified),80.2,73.8
O=C(Nc1ccc2c(c1)nc1n2CCSC1)c1ccccc1,69.8,60
O=C(Nc1ccc(Cl)c(Cl)c1)Nc1ccccc1C(=O)O,44.6,42.5
Fc1ccc(-c2cnn3c(-c4cccs4)ccnc23)cc1,61.2,59.4
Cn1c(=O)n(CCc2ccccc2)c(=O)c2c1nc1n2CCCN1CCc1ccccc1,21.1,24.9
O=C(OCn1ncc(Cl)c(Cl)c1=O)c1ccccc1Cl,99.1,99.3
CCCCNC(=O)c1ccc(Cn2c(=S)[nH]c3c([nH]c4ccc(OC)cc43)c2=O)cc1,76.7,63.2
Cc1ccc(C(=O)n2c(N)nc3ccccc32)cc1,98.3,98.4
COc1cc2nc(N3CCN(c4cc(C)ccc4C)CC3)nc(N)c2cc1OC,56.7,88.7
CCOc1ccc(N/C=C/C(=O)c2ccccc2)c([N+](=O)[O-])c1,92.7,89.7
CC(C)Oc1ccc(C(=O)NC2=NCCS2)cc1,57.7,61.8
COc1ccc(C(=O)Nn2c(SCC(=O)N3CCC(C)CC3)nc3ccccc3c2=O)cc1,68.2,67.2
COc1cc2c3nnc(-c4ccc(F)cc4)c-3cn(Cc3ccc(C)cc3)c2cc1OC,24.2,60.6
COc1ccc(C2=NN(C(=O)COC(=O)c3ccc(S(C)(=O)=O)c([N+](=O)[O-])c3)C(c3ccco3)C2)cc1 (stereo unspecified),92.5,98.5
COc1ccc(NC(=O)c2ccc(OC)cc2)cc1,54.2,42.5
C=C(C)CSc1nnc2n(C)c(=O)c3c4c(sc3n12)CCC4,61.6,63.9
Cc1ccccc1-c1nnc(SCC(=O)Nc2cccnc2Cl)o1,68.8,61
CCCc1cc(=O)[nH]c(SCC(=O)c2c(N)n(C3CC3)c(=O)[nH]c2=O)n1,80.3,88.8
O=c1c2c(nc3cc(-c4ccc(F)cc4)[nH]n13)CCCC2,71.5,68.3
CCc1ccc(C(=O)Cn2ccsc2=N)cc1,66.5,66.6
CC(C)(C)C(=O)Nc1ccc(-c2cn3ccsc3n2)cc1,95.7,95.8
COc1ccccc1C(CNc1ccc(S(=O)(=O)N2CCCC2)cc1[N+](=O)[O-])N(C)C (stereo unspecified),52.1,55.8
O=c1oc2c(O)cccc2cc1-c1nc2ccccc2[nH]1,72,68.8
COc1ccccc1NC(=O)Nc1ccc2c(c1)nnn2C,20.6,7.6
C/C(=N\NC(=O)c1ccccc1O)c1cccs1,68.1,58.9
COc1ccc(CC(N)c2csc(NC(=O)c3cc(C(C)(C)C)nn3Cc3ccccc3)n2)cc1 (stereo unspecified),52.9,90.5

# — PubChem BioAssay
